Experimental findings from PubChem BioAssay (NCATS) are described below.

Results filed as inconclusive are left out. Activity calls are given as the source filed them. The call rests on the fitted dose curve.

The nature of assay [1]: Confirmatory qHTS for VERO E6 Cytotoxicity Assay: Counterscreen for SARS-CoV-2 CPE Assay (AID 1508605). Further: nearly all actives have a fitted effect of over 60% in size. Background: qHTS replaces the single test concentration by a dilution series.
Assay [2] can be described thus: Confirmatory qHTS for activators (rescue) of SARS-CoV-2 Cytopathic Effect (CPE) (AID 1508606). Further: nearly all actives have a fitted effect of over 70% in size.
A short description of assay [3]: Primary qHTS for Vero E6 cytotoxicity: counterscreen for inhibitors of SARS-S pseudo-typed particle cell entry (AID 1479150).
Assay [4] is described as follows: Primary qHTS for inhibitors of MERS-S pseudo-typed particle cell entry (AID 1479149). Further: nearly all actives have a fitted effect of over 60% in size.
Potency means the concentration at half of the fitted maximal effect.

For the compound `CCN(CC)CCCC(C)Nc1c2ccc(Cl)cc2nc2ccc(OC)cc12` (stereo unspecified), the Potency in assay [1] is 11.2 µM (active). Also, in assay [2], the Potency result is “inactive”.

Take `CN1CCCC(n2nc(Cc3ccc(Cl)cc3)c3ccccc3c2=O)CC1` (stereo unspecified): the Potency entry in assay [3] is “inactive”.

Consider `CCN(CC)CCNc1ccc(CO)c2sc3ccccc3c(=O)c12`, for which the Potency in assay [1] is 10 µM (active). Also, in assay [2], the Potency entry is “inactive”.

For `O=C(Oc1cccc2cccnc12)c1ccccc1`, the Potency was 12.6 µM (active) in assay [4] and 5.62 µM (active) in assay [3].

Consider `CC(C(O)c1ccccc1)N(C)CCOC(c1ccccc1)c1ccccc1` (stereo unspecified), for which the Potency in assay [4] was 22.4 µM (active); in assay [2] it was 10 µM (active). The Potency entry in assay [3] and in assay [1] was “inactive” each time.
